Measurements: PubChem BioAssay
Several values for one entry are separate records, joined by “and”; a condition that tells them apart may be missing. Identical values can stand only once. Activity calls are given as the source filed them.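 Rule for the calls, unless noted: active = compounds whose cell count with miR-34 switched on is under 0.7 times the count with it off; inactive = the rest.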

Columns and labels:
[1] = hESC survival regulators, cell-based (AID 493140; call rule not given here;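 note: cells exposed to compounds for four days before counting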); conditions: human embryonic stem cell survival screen; stronger effect = higher value
[2] = stimulators of nuclear beta-catenin in C2C12, primary screen, imaging, WNT3A-conditioned medium, mouse C2C12, NPC library (AID 1117326; in the data active = nuclear beta-catenin stimulation mostly above about 4.2%, no sharp cut-off; inactive = mostly below about 10%); conditions: stronger effect = higher value
[3] = stimulators of insulin release from INS-1E, primary screen, cell-based, 5 mM glucose, NPC library (AID 1117329;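 active = compound raises insulin release from rat beta cells at 5 mM glucose, no numeric limit stated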); conditions: rat INS-1E insulin secretion, at 10 µM, stronger effect = higher value
[4] = growth inhibition of GSK3B-pretreated HCT116 cells – cell-based, CellTiter-Glo, 0.2 to 20 µM (AID 1117336;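 active = compounds lowering colon cancer cell viability after pretreatment blocking the GSK3B kinase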); conditions: HCT116 viability after GSK3B inhibitor, at 20 µM, stronger effect = higher value
[5] = inhibition of endothelial tube formation, primary screen, imaging, VEGF stimulated, CD31 staining, tube area, NPC library (AID 1117340;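 active = compound that reduces growth-factor-driven endothelial tube area in a mixed cell culture, no cutoff stated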); conditions: VEGF-stimulated ADSC/ECFC co-culture, at 10 µM, stronger effect = higher value
[6] = glucagon-like peptide 1 release enhancers, primary assay, NCI-H716 cell line, NPC library (AID 1117341;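 active = compound raises GLP1 secretion from the human gut endocrine cells, with no numeric limit stated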); conditions: NCI-H716 cells, at 10 µM, stronger effect = higher value
[7] = HCT116 colon cancer cell growth inhibition, primary screen, CellTiter-Glo luminescence, NPC library (AID 1117342;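 active = compounds that lower survival of HCT116 colon cancer cells in the luminescence readout, no numeric limit stated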); conditions: at 20 µM (top of the series)
[8] = CellTiter-Glo luminescent readout of SW480 viability loss, NPC library primary (AID 1117343;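 active = compounds that lower viability of the colon cancer cells in the luminescence readout, with no numeric limit stated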); conditions: CellTiter-Glo luminescence; at 20 µM (top of the series) unless noted
[9] = decreased DLD-1 cellular survival, CellTiter-Glo luminescent readout, NPC compound collection, primary HTS (AID 1117346;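 active = compounds that lower survival of DLD-1 colon cancer cells in the luminescence readout, no cutoff given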); conditions: DLD-1 viability, CellTiter-Glo luminescence; at 20 µM (top of the series)
[10] = differential killing of epithelial or mesenchymal cells, primary screen, imaging, PC-3E GFP, TEM4-18 mCherry, co-culture (AID 1345086;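 active = compounds killing one labelled cell type while sparing the other, by normalised counts and ratio limits, not self-fluorescent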;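 for all read-outs here: cells exposed to compound for 72 h before imaging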;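 for red/green cell ratio (normalised): normalised mesenchymal count divided by normalised epithelial count so high means epithelial killing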); conditions: imaging cell counts, at 1 µM; for red/green cell ratio (normalised): actives lie on both sides, counts scaled to control wells, 1 = unselective
[11] = sensitizers of A549 cells to miR-34 induction, primary screen, imaging, A549 dox-inducible miR-34, nuclei and caspase counts (AID 1347080); conditions: A549 miR-34 inducible, Hoechst nuclei count, 48 h
[12] = survival rescue of mitochondrial mutant cells in low glucose, primary screen, MELAS cybrids, Rieske KO mouse fibroblasts, CellTiter-Glo (AID 1508586;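 active = mean z-score across replicates of 1.96 or higher in either the MELAS or the Rieske mutant cell line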;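 note: z relative to plate mean and SD of compound and empty wells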)
[13] = target: NAD(+) hydrolase SARM1 (Homo sapiens) (UniProt Q6SZW1); assay: SARM1 TIR NADase inhibitors, cell lysate, NAD-Glo luminescence (AID 1508614;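 active = compound whose remaining NAD level is above about 45 nM, limit read from the data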;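 note: higher remaining NAD means stronger inhibition of SARM1 NADase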); conditions: SAM-TIR HEK293T lysate NADase, at 1 µM, stronger effect = higher value
[14] = liver-stage malaria parasite growth inhibition, primary screen, cell-based, HepG2, luciferase luminescence, HepG2 viability (AID 624349; in the data active = parasite load remaining mostly below about 12%, no sharp cut-off; inactive = mostly above about 10%;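 note: 100% = mean of DMSO negative control wells on the same plate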); conditions: P. berghei liver stage in HepG2, luciferase luminescence, concentration not given here; parasite load remaining: stronger effect = lower value; viability: measured here: HepG2 viability without parasites
[15] = LFS_MB_P medulloblastoma growth inhibition, cell-based, chromothripsis tumors, cisplatin or BGB combos (AID 1671449; in the data active = inhibition above about 80%;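 note: cells exposed for 96 hours; 0% = vehicle DMSO and 100% = killing by high DMSO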); conditions: LFS_MB_P medulloblastoma cells
[16] = HDN33 neuroblastoma growth inhibition, cell-based, chromothripsis tumors, cisplatin or BGB combos (AID 1671450; in the data active = inhibition above about 80%;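 note: cells exposed to compound for four days; 0% = vehicle DMSO and 100% = cell killing by high DMSO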); conditions: HDN33 neuroblastoma cells, stronger effect = higher value
[17] = ICB984 medulloblastoma cell growth inhibition, synergistic combos for chromothripsis tumors, cisplatin or BGB combos (AID 1671451; call rule not given here;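 note: cells exposed for 96 hours before readout; 0% = vehicle DMSO and 100% = killing by high DMSO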); conditions: ICB984 medulloblastoma cells, drug combinations, stronger effect = higher value
[18] = HTB85 osteosarcoma cell growth inhibition, synergistic combos for chromothripsis tumors, BGB or cisplatin IC20 combos (AID 1671453; in the data active = inhibition above about 80%;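 note: cells exposed for 96 hours before readout; 0% = vehicle DMSO and 100% = high DMSO killing control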); conditions: HTB85 osteosarcoma cells, drug combinations, stronger effect = higher value
[19] = MDA-MB-436 breast carcinoma cell growth inhibition, synergistic combos for chromothripsis tumors, BGB or cisplatin combos (AID 1671458; call rule not given here;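 note: cells exposed for 96 hours; 0% = vehicle DMSO and 100% = killing by high DMSO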); conditions: MDA-MB-436 breast carcinoma growth inhibition, drug combinations, stronger effect = higher value
[20] = measured here: epithelial PC-3E GFP cell survival
[21] = measured here: mesenchymal TEM4-18 mCherry cell survival
[22] = stronger effect = lower value, cell number ratio, induced over uninduced
[23] = measured here: relative caspase fold change +Dox/-Dox
[24] = measured here: total cells with miR-34 induction, stronger effect = lower value
[25] = measured here: total cells without miR-34 induction
[26] = MELAS cybrid survival, CellTiter-Glo 48 h, stronger effect = higher value
[27] = Rieske KO mouse fibroblast survival, CellTiter-Glo 72 h

Chain of NAD(+) hydrolase SARM1 (Homo sapiens) (Q6SZW1 whole entry, looked up): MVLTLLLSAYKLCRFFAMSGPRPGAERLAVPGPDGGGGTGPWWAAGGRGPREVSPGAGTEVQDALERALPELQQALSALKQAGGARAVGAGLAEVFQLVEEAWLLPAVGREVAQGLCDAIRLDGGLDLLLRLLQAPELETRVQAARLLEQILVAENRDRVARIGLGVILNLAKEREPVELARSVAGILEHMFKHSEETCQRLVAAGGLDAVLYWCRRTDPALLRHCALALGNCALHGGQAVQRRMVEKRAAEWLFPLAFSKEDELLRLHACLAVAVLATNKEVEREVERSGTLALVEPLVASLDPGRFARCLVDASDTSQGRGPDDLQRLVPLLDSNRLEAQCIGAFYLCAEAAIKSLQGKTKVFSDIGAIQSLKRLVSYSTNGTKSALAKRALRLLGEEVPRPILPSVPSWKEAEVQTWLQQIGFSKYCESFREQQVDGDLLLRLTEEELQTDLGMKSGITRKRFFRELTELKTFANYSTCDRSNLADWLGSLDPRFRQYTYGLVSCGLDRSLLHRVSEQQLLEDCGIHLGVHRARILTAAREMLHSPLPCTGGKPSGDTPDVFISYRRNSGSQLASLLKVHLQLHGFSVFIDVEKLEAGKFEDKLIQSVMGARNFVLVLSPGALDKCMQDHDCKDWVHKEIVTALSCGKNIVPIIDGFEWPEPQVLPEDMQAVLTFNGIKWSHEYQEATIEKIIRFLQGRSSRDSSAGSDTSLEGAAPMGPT

Q: Which survival [1] does the source give for N=C(N)N1CCc2ccccc2C1 here?
A: 9.58 (inactive)

Q: And the nuclear beta-catenin stimulation ([2]; at 10 µM)?
A: 0.5% (inactive)

Q: And the nuclear beta-catenin stimulation ([2]; stimulation, at 2 µM)?
A: 0.9%

Q: What about the insulin secretion stimulation [3] of the same compound?
A: 1.35% (inactive)

Q: What about the viability decrease [4] of the same compound?
A: 12.1% (inactive)

Q: What about the tube area decrease [5] of the same compound?
A: -0.3% (inactive)

Q: What about the GLP1 secretion stimulation [6] of the same compound?
A: 3.1% (inactive)

Q: What about the inhibition of viability [7] of the same compound?
A: 9.2% (inactive)

Q: What about the viability decrease (inhibition) [8] of the same compound?
A: 5.1% (inactive)

Q: And the viability decrease (inhibition) [9]?
A: 0% (inactive)

Q: And the red/green cell ratio (normalised) [10]?
A: 0.87 (inactive)

Q: What about the normalised cell number [10, 20] of the same compound?
A: 1.22

Q: And the normalised cell number [10, 21]?
A: 1.07

Q: What about the fold change [11, 22] of the same compound?
A: 0.813 (inactive) and 0.913 (inactive) and 0.943 (inactive)

Q: And the fold change [11, 23]?
A: 1.55 and 2.39 and 2.81

Q: And the cell count [11, 24]?
A: 8490 and 11800 and 9640

Q: And the cell count [11, 25]?
A: 10400 and 13000 and 10200

Q: And the z-score [12, 26]?
A: 0.0225 (inactive) and -0.468 (inactive)

Q: And the z-score [12, 27]?
A: -0.12 and -1.06

Q: What about the remaining NAD [13] of the same compound?
A: 10 nM (inactive)

Q: What does the source list for CCN1C(=O)NC(c2ccccc2)C1=O (configuration not stated)?
A: survival [1]: 2.42 (inactive); parasite load remaining [14]: 83.9% (inactive); viability [14]: 100%; nuclear beta-catenin stimulation ([2]; at 10 µM): -2.4% (inactive); nuclear beta-catenin stimulation ([2]; stimulation, at 2 µM): -0.9%; insulin secretion stimulation [3]: -1% (inactive); viability decrease [4]: -5.5% (inactive); tube area decrease [5]: -23% (inactive); GLP1 secretion stimulation [6]: 7% (inactive); inhibition of viability [7]: -1% (inactive); viability decrease (inhibition) [8]: 2.2% (inactive); viability decrease (inhibition) [9]: 8.6% (inactive); red/green cell ratio (normalised) [10]: 0.92 (inactive); normalised cell number [10, 20]: 1.08; normalised cell number [10, 21]: 1; fold change [11, 22]: 0.858 (inactive); fold change [11, 23]: 1.11; cell count [11, 24]: 8830; cell count [11, 25]: 10300; z-score [12, 26]: 0.723 (inactive); z-score [12, 27]: 0.79; remaining NAD [13]: 10 nM (inactive)

Q: Which results are given for O=c1cc[nH]c(=O)[nH]1?
A: nuclear beta-catenin stimulation ([2]; at 10 µM): 2.3% (inactive); nuclear beta-catenin stimulation ([2]; stimulation, at 2 µM): 0.3%; insulin secretion stimulation [3]: 0% (inactive); viability decrease [4]: 0.75% (inactive); tube area decrease [5]: -14.5% (inactive); GLP1 secretion stimulation [6]: -2.6% (inactive); inhibition of viability [7]: 1% (inactive); viability decrease (inhibition) [8]: 8% (inactive); viability decrease (inhibition) [9]: 3.55% (inactive); red/green cell ratio (normalised) [10]: 1.11 (inactive); normalised cell number [10, 20]: 1.05; normalised cell number [10, 21]: 1.16; fold change [11, 22]: 0.956 (inactive) and 0.943 (inactive); fold change [11, 23]: 0.736 and 0.726; cell count [11, 24]: 8740 and 8670; cell count [11, 25]: 9140 and 9190; z-score [12, 26]: -0.276 (inactive); z-score [12, 27]: -0.187; remaining NAD [13]: 10 nM (inactive); inhibition ([15]; at 0.5 µM, stronger effect = higher value): -22.6% (inactive); inhibition ([15]; measured here: combination with BGB IC20, at 0.005 µM): -16.6%; inhibition ([15]; measured here: combination with BGB IC40, at 0.005 µM): -38.5%; inhibition ([15]; measured here: combination with BGB IC40, at 0.05 µM): -9.29%; inhibition ([15]; measured here: combination with cisplatin, at 0.5 µM, stronger effect = higher value): -28.9%; inhibition ([15]; measured here: combination with cisplatin, at 5 µM, stronger effect = higher value): -19.9%; inhibition ([16]; BGB combo, at 5 µM): -47.9%; inhibition ([16]; at 0.5 µM): -41.6% (inactive); inhibition ([16]; cisplatin combo, at 5 µM): -56.4%; inhibition ([16]; measured here: with BGB IC20 combination, at 0.5 µM): -36.5%; inhibition ([16]; measured here: with cisplatin IC20 combination, at 0.5 µM): -23.5%; inhibition ([16]; single agent, at 5 µM): -52%; inhibition ([17]; BGB IC20 combo, at 0.005 µM): -14.6%; inhibition ([17]; BGB IC40 combo, at 0.005 µM): -47.1%; inhibition ([17]; BGB IC40 combo, at 0.05 µM): -28.5%; inhibition ([17]; at 0.5 µM): -27% (inactive); inhibition ([17]; cisplatin combo, at 0.05 µM): -28.5%; inhibition ([17]; cisplatin combo, at 0.5 µM): -48.6%; inhibition ([17]; cisplatin combo, at 5 µM): -27.5%; inhibition ([17]; measured here: 5 uM single agent, at 5 µM): -5.8%; inhibition ([18]; at 0.5 µM): -37.5% (inactive); inhibition ([18]; measured here: with BGB IC20, at 0.5 µM): -69.8%; inhibition ([18]; measured here: with BGB IC20, at 5 µM): -35.2%; inhibition ([18]; measured here: with cisplatin IC20, at 0.5 µM): -26.2%; inhibition ([18]; measured here: with cisplatin IC20, at 5 µM): -33.2%; inhibition ([18]; single agent, at 5 µM): -19.7%; inhibition ([19]; at 0.5 µM): -27.5% (inactive); inhibition ([19]; measured here: BGB combination, at 0.5 µM): -30.5%; inhibition ([19]; measured here: BGB combination, at 5 µM): -26.1%; inhibition ([19]; measured here: cisplatin combination, at 0.5 µM): -40.8%; inhibition ([19]; measured here: cisplatin combination, at 5 µM): -24%
